The nature of assay [1]: TOX21_p53_BLA_p2_viability: Viability Assessment in the Tox21 HCT-116 p53 Agonism Beta-lactamase Assay, Phase 2 (AID 2283591).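 Note: compound exposure lasted 16 h at 37 °C; actives lower the ATP signal meaning cytotoxicity.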 Put shortly: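 Cytotoxicity readout: CellTiter-Glo ATP luminescence, 30 min at room temperature, after the beta-lactamase read. Cells were HCT116 exposed 16 h at 37C to compounds pin-transferred at 217-fold dilution from DMSO stocks.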
Assay [2] has as its target Cellular tumor antigen p53 (Homo sapiens) (UniProt P04637). Put plainly: TOX21_p53_BLA_p2_ratio: Tox21 HCT-116 p53 Agonism Beta-lactamase Assay, Ratio, Phase 2 (AID 2283592). Put shortly: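 Cleaved-to-uncleaved substrate ratio (460 vs 530 nm) measured in HCT116 cells with an inducible beta-lactamase reporter linked to p53 activity. Compounds incubated 16 h at 37C before 2 h room-temperature CCF4-AM loading.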

For assay [3] the target is unchanged. Put plainly: TOX21_p53_BLA_p5_ratio: Tox21 HCT-116 p53 Agonism Beta-lactamase Assay, Ratio, Phase 5 (AID 2283599). Put shortly: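 Beta-lactamase reporter ratio (blue 460 nm over green 530 nm, 405 nm excitation) after 2 h CCF4-AM loading, in HCT-116 cells exposed 16 h at 37 C to compounds pinned at 217-fold dilution. Increases relative to DMSO baseline scored.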

Assay [4] in a line: TOX21_p53_BLA_p5_viability: Viability Assessment in the Tox21 HCT-116 p53 Agonism Beta-lactamase Assay, Phase 5 (AID 2283600). An outline of the steps:
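Viability is taken from cellular ATP content, measured by luciferase luminescence in the same wells after the beta-lactamase ratio read. Cells are seeded at 4000 per well and exposed to DMSO-dissolved compounds, diluted 217-fold, for 16 h.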

The target in assay [5] is Cellular tumor antigen p53 (Homo sapiens) (UniProt P04637). Description: TOX21_p53_BLA_p4_ratio: Tox21 HCT-116 p53 Agonism Beta-lactamase Assay, Ratio, Phase 4 (AID 2283601). An outline of the steps:
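Signal is the blue/green (460nm/530nm) ratio of cleaved versus uncleaved CCF4-AM substrate, read after 2 h substrate loading. Cells were HCT116 carrying the p53-responsive beta-lactamase reporter, dosed 16 h at 37C, 5% CO2; CellTiter-Glo measured in parallel.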

Assay [6] can be described thus: TOX21_p53_BLA_p4_viability: Viability Assessment in the Tox21 HCT-116 p53 Agonism Beta-lactamase Assay, Phase 4 (AID 2283597).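 Note: hits lower the luminescence signal meaning cytotoxicity.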 Put shortly: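 Viability is taken as cellular ATP: after 16 h compound exposure of HCT116 cells and a 2 h room-temperature CCF4-AM substrate step, CellTiter-Glo reagent is added and luminescence is measured 30 min later.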
Assay [7] is described as follows: TOX21_p53_BLA_p3_viability: Viability Assessment in the Tox21 HCT-116 p53 Agonism Beta-lactamase Assay, Phase 3 (AID 2283593).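 Note: cells exposed to compound for 16 h before reading.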 Put shortly:
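Cellular ATP was quantified by CellTiter-Glo luminescence, read after 30 min at room temperature. Beforehand, HCT116 cells (4000/well) received compound 5 h post-seeding, 217-fold diluted from DMSO, then incubated 16 h at 37C.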

Assay [8] deals with Cellular tumor antigen p53 (Homo sapiens) (UniProt P04637). Put plainly: TOX21_p53_BLA_p3_ratio: Tox21 HCT-116 p53 Agonism Beta-lactamase Assay, Ratio, Phase 3 (AID 2283596). An outline of the steps:
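Cells were seeded at 4000/well, rested 5 h at 37C, then dosed with DMSO compound solutions (217-fold dilution) for 16 h. CCF4-AM substrate was loaded for 2 h at room temperature, and the 460/530 nm emission ratio was fitted for gain of signal versus DMSO.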

Assay [9] is described as follows: CCTE_Harrill_HTTr_Viability_MCF7: CCTE's 6-hour Cell Viability Assessment for the High-Throughput Transcriptomics (HTTr) Platform, in MCF-7 cells cultured in DMEM + 10% fetal bovine serum, Harrill Lab (AID 2284010; active = hit-call score of the fitted dose curve at least 0.9, where 1 is the maximum; inactive = score below 0.9). Put shortly: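 Eight-point concentration series, six-hour exposure. Propidium iodide exclusion imaged to assess membrane integrity as a cytotoxicity readout; bidirectional fitting was done with DMSO as negative control and activity baseline.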

Assay [10] in a line: CCTE_Harrill_HTTr_Apoptosis_MCF7: CCTE's 6-hour Apoptosis Assessment for the High-Throughput Transcriptomics (HTTr) Platform, in MCF-7 cells cultured in DMEM + 10% fetal bovine serum, Harrill Lab (AID 2284011; active = hit-call score of the fitted dose curve at least 0.9, where 1 is the maximum; inactive = score below 0.9). Put shortly:
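Cells are dosed with test chemicals at eight concentrations and imaged 6 hours later for caspase-3/7 activity using a green fluorogenic detection reagent. Activity is fitted in both directions against DMSO controls.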

Results filed as inconclusive are left out. The source made the active and inactive calls. Rule for the calls, unless noted: active = hit-call score of the fitted dose curve at least 0.9, where 1 is the maximum; inconclusive = response in the unintended direction; inactive = score below 0.9.

Cellular tumor antigen p53 (Homo sapiens), sequence (P04637 whole entry, looked up): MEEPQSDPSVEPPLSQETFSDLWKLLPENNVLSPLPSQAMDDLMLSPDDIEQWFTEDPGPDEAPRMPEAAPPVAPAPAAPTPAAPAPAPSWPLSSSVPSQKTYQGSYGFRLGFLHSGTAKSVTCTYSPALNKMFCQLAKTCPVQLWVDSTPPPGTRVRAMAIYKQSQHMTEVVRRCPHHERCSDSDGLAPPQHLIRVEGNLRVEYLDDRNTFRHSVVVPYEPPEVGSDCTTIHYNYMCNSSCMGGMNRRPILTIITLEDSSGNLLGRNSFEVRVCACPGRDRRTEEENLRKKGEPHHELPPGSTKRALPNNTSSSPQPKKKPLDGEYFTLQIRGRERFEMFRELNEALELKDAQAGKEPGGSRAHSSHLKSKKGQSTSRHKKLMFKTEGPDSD

Take `CCCCNCC(O)c1ccc(O)cc1` (configuration not stated): the result in assay [1], in assay [2], in [3], in assay [4] and in assay [5] was inactive.
For the compound `CC1=C2[C@H]3OC(=O)[C@@H](C)[C@@H]3CC[C@@]2(C)C=CC1=O`, the compound was classed as inactive in [1], in [2], in assay [6], in assay [3] and in assay [4].
Regarding `CCN1C[C@]2(COC)[C@H](O)C[C@H](OC)[C@@]34[C@@H]5C[C@@]6(O)[C@H](OC(=O)c7ccccc7)[C@@H]5[C@@](OC(C)=O)([C@@H]([C@H](OC)[C@H]23)[C@@H]14)[C@@H](O)[C@@H]6OC`, the compound was classed as inactive in [1], in assay [2], in [6], in assay [3], in [4] and in assay [5].
For `O=C1CCCCC1Cl` (configuration not stated), the compound was called inactive in assay [1], in [7], in assay [8] and in [6].
As to `CN(C)CCc1c[nH]c2cccc(OP(=O)(O)O)c12`, the compound was classed as inactive in [1], in assay [2], in assay [3] and in assay [4].
Consider `CC(Cl)(Cl)[N+](=O)[O-]`, for which the outcome in assay [1], in assay [2], in assay [6], in assay [3] and in assay [5] was inactive.
Take `ClC=C(Cl)Cl`: the outcome in [1], in assay [2], in [6], in [3] and in assay [5] was inactive.
For `C[C@@H]1[C@@H]2Cc3ccc(O)cc3[C@@]1(C)CCN2CC1CC1`, the compound was called inactive in assay [1], in assay [2], in assay [4] and in [5].
Turning to `COC1CC(=C(c2cccs2)c2cccs2)C[N+](C)(C)C1` (configuration not stated), the compound was called inactive in [1], in assay [2], in [3] and in assay [4].
In the case of `CC(=O)C(C)(C)C`, the call in assay [1], in [2], in assay [3], in assay [4] and in assay [5] was inactive.
For `COC(C)(C)C`, the outcome in assay [1], in assay [2], in assay [6], in assay [3], in assay [4] and in assay [5] was inactive.
With `CCSC(=O)Cl`, the result in assay [1], in [2], in assay [6], in assay [3], in assay [4] and in assay [5] was inactive.
Take `NP(N)(=O)NC(=O)c1ccc(F)cc1`: the compound was classed as inactive in assay [1], in assay [2], in assay [6], in [3] and in [5].
With `CCC(C)Cl` (configuration not stated), the result in [1], in assay [2], in [6], in [3], in assay [4] and in assay [5] was inactive.
`CC(C)(CCl)C(=O)Cl`: the result in [1], in [2], in assay [6], in [3] and in assay [4] was inactive.
In the case of `Cc1coc2c1CCC(C)C2` (configuration not stated), the result in [1], in assay [2], in assay [6], in assay [3] and in assay [4] was inactive.
Consider `CON(C)C(=O)Nc1ccc(Br)cc1`, for which the compound was called inactive in assay [1], in [2], in [6] and in assay [5].
Consider `O=C(Cl)OCc1ccccc1`, for which the outcome in assay [1], in assay [2], in assay [3], in assay [4] and in assay [5] was inactive.
Consider `O=[N+]([O-])CCO`, for which the outcome in [1], in assay [2], in [6], in assay [4] and in assay [5] was inactive.
`ClCC1CO1` (configuration not stated): the call in assay [1], in [2], in assay [6], in assay [3], in assay [4] and in [5] was inactive.
For `CCCCCl`, the call in assay [1], in [7], in assay [8], in assay [6] and in assay [3] was inactive.
As to `COc1cccc(C(=O)CCN[C@@H](C)[C@H](O)c2ccccc2)c1`, the compound was classed as inactive in assay [1], in assay [2], in [6], in assay [3], in assay [4] and in assay [5].
On to `O=[N+]([O-])c1ccccc1CCl`, for which the result in assay [1], in assay [2], in [6], in [3], in assay [4] and in assay [5] was inactive.
As to `CCC/C=C/C=C/C(=O)O[C@H]1/C(=C/C(=O)OC)C[C@H]2C[C@H]([C@@H](C)O)OC(=O)C[C@H](O)C[C@@H]3C[C@H](OC(C)=O)C(C)(C)[C@](O)(C[C@@H]4C/C(=C/C(=O)OC)C[C@H](/C=C/C(C)(C)[C@]1(O)O2)O4)O3`, the outcome in assay [1], in [2], in assay [6], in [3] and in [5] was inactive.
With `Clc1ccc(C2(Cn3cncn3)OCCO2)c(Cl)c1`, the outcome in assay [1], in assay [2], in [3], in [4] and in [5] was inactive.
Consider `CCOC(=O)N(C)C(=O)CSP(=S)(OCC)OCC`, for which the compound was classed as inactive in [1], in [2], in [6], in assay [3], in [4] and in assay [5].
For the compound `C=CC=O`, the outcome in [1], in assay [2], in assay [6], in assay [3] and in assay [4] was inactive.
For the compound `COc1ccc2c(C(=O)c3ccc(Cl)cc3)c(C)n(CC(=O)O)c2c1`, the result in assay [1], in assay [2], in assay [6], in [3], in [4] and in assay [5] was inactive.
As for `CC(Cl)Cl`, the result in assay [1], in assay [2] and in [5] was inactive.
In the case of `Oc1cc(Cl)cc(Cl)c1`, the result in [1], in assay [7], in [8] and in assay [6] was inactive. Moreover, in [3], the concentration at half-maximal activity (AC50) is 85.2 µM (active).
With `OCCSSCCO`, the result in assay [1], in assay [2], in assay [3], in assay [5], in [9] and in assay [10] was inactive.
Consider `O=[N+]([O-])c1ccc(CBr)cc1`, for which the compound was classed as inactive in [1], in [7] and in assay [6]. The AC50 in [8] is 94.3 µM (active).
On to `O=[N+]([O-])c1cccc(O)c1`, for which the outcome in assay [1], in assay [2], in assay [6], in assay [3] and in [4] was inactive.
Consider `COc1cc(CCN)cc(OC)c1OC`, for which the call in assay [1], in assay [2], in assay [6], in assay [3] and in assay [4] was inactive.

In general, AC50 refers to the concentration giving half of the maximal activity seen.

The values are drawn from PubChem BioAssay (EPA / NIEHS).
